Results taken from PubChem BioAssay.
Calls of active or inactive are those of the source.

Experiments:
[1] = system: Plasmodium falciparum Sir2 (PF13_0152, Sir2A); test: pfSir2 binders on small-molecule microarrays, primary screen, biochemical, small-molecule microarray, 635 nm fluorescence (AID 1098); details: small-molecule microarray binding, fluorescence 635 nm; higher = more signal;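 further: score merges spot fluorescence intensity with its signal-to-noise ratio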
[2] = small-molecule microarray binders of probe aDKK1, primary screen, biochemical, biotinylated probe, 635/667 nm fluorescence (AID 1099); details: higher = more signal;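 further: score merges 667nm spot fluorescence with signal to noise across triplicate slides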
[3] = small-molecule microarray binders of probe aCHRDL2, primary screen, biochemical, biotinylated probe, 635/667 nm fluorescence (AID 1100); details: higher = more signal
[4] = splicing luciferase reporter signal modulators, primary screen, spliceosome inhibition project, cell-based, HEK293, splice +/- reporter (AID 1101); details: luminescence, 24 h, higher = more signal, called active from +8 up or from −8 down;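 further: HEK293 cells carrying a splicing-competent luciferase reporter gene; test concentration not given here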
[5] = target: Fibroblast growth factor 10 (Homo sapiens) (UniProt O15520); test: FGF10 binders on small-molecule microarrays, primary screen, biochemical, small-molecule microarray, 635 nm fluorescence (AID 1102); details: FGF10 binding, fluorescence 635 nm, higher = more signal
Fibroblast growth factor 10 (Homo sapiens), sequence (O15520 whole entry, looked up): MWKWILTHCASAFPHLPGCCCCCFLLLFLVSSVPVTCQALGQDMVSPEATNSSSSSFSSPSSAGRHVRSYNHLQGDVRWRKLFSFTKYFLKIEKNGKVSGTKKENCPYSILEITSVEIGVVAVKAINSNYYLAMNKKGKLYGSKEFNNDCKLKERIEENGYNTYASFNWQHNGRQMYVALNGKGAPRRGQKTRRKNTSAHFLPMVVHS

[6] = system: glycogen synthase kinase-3 (GSK3A per assay name; protocol says GSK3B); test: GSK3 binders on small-molecule microarrays, primary screen, biochemical, small-molecule microarray, 635 nm fluorescence, GSK3A (AID 1103); details: small-molecule microarray binding, fluorescence 635 nm; higher = more signal; further: the record names both GSK3A and GSK3B
[7] = target: Epidermal growth factor receptor (Homo sapiens) (UniProt P00533); test: EGFR binders on small-molecule microarrays, primary screen, biochemical, small-molecule microarray, 635 nm fluorescence (AID 1104); details: EGFR binding, higher = more signal;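 further: score merges 667 nm emission intensity with spot signal to noise over triplicate slides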
Epidermal growth factor receptor (Homo sapiens), sequence (P00533 whole entry, looked up): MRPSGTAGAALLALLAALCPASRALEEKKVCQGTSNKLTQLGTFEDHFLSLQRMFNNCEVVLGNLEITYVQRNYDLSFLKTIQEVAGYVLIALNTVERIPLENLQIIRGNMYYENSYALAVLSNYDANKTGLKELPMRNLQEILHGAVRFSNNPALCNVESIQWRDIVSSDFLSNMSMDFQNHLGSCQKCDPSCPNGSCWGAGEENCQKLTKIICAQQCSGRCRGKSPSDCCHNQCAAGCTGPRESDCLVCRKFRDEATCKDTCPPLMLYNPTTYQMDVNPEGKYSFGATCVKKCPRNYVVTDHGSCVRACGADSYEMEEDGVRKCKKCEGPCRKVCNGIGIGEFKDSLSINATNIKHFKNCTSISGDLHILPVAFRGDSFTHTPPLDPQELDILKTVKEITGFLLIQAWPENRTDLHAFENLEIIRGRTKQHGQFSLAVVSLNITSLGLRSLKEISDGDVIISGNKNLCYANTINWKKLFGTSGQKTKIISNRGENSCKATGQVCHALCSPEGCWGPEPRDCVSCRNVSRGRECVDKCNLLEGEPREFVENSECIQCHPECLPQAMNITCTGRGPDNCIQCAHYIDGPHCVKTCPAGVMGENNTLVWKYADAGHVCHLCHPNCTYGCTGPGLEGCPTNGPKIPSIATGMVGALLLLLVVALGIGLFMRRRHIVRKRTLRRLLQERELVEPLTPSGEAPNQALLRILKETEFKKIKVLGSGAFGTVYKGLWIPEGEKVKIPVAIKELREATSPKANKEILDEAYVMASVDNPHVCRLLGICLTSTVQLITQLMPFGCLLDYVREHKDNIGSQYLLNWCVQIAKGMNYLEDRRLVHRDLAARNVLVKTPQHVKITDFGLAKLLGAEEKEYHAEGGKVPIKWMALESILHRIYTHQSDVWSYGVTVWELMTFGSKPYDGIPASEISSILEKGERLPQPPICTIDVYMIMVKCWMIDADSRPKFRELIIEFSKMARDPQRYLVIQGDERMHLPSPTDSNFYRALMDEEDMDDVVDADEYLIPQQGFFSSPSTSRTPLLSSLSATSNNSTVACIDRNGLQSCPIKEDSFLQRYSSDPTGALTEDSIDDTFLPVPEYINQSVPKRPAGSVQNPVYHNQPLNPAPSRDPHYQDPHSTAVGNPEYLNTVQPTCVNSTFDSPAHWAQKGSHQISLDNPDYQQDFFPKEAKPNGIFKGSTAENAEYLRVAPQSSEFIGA

[8] = target: Follistatin-related protein 3 (Homo sapiens) (UniProt O95633); test: FSTL3 binders on small-molecule microarrays, primary screen, biochemical, small-molecule microarray, 635 nm fluorescence (AID 1105); details: FSTL3 binding, higher = more signal;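 further: score merges emission near 667 nm and signal to noise per printed spot across three slides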
Follistatin-related protein 3 (Homo sapiens), sequence (O95633 whole entry, looked up): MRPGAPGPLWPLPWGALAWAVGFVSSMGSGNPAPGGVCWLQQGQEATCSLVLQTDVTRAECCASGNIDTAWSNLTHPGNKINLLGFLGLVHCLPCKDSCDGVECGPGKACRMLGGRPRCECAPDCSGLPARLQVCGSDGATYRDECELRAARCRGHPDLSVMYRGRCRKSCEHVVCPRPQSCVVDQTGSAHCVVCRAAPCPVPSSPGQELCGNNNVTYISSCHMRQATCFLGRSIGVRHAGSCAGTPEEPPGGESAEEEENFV

[9] = target: Dickkopf-related protein 1 (Homo sapiens) (UniProt O94907); test: DKK1 binders on small-molecule microarrays, primary screen, biochemical, small-molecule microarray, 635 nm fluorescence scan (AID 1106); details: DKK1 binding, higher = more signal;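 further: score merges emission near 667 nm with signal to noise over three replicate slides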
Dickkopf-related protein 1 (Homo sapiens), sequence (O94907 whole entry, looked up): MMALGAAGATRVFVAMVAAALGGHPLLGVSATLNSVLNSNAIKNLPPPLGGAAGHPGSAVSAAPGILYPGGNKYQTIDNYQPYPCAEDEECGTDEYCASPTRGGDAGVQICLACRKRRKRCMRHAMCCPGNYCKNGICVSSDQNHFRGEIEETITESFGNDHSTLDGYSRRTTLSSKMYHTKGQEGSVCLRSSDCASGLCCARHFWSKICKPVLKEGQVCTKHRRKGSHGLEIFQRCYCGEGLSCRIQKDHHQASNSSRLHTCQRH

[10] = system: Inhibin beta A chain (activin A); test: INHBA (activin A) binders on microarrays, primary screen, biochemical, small-molecule microarray, 635 nm fluorescence scan (AID 1107); details: small-molecule microarray binding, higher = more signal;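 further: mouse activin A protein probed at 4.33 µg/mL on printed slides; score merges bound-protein fluorescence near 667 nm with spot signal-to-noise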
[11] = system: Human papillomavirus type 1a protein E7 (residues 44-93); test: HPV1a E7 fragment binders on microarrays, primary screen, biochemical, small-molecule microarray, residues 44-93, 635 nm fluorescence (AID 1108); details: small-molecule microarray binding, fluorescence 635 nm; higher = more signal;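 further: E7 fragment applied at 1 µg/mL in TBST for 1 h at 4 C; score combines spot fluorescence with its signal to noise ratio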
[12] = modulators of HCV replicon luciferase signal, primary screen, HCV replication inhibitor project, Huh7 cells, luciferase reporter (AID 1109); details: 48 h, higher = more signal;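 further: huh7 hepatoma cells harbouring a luciferase neomycin HCV replicon reporter; luciferase luminescence as measure of HCV replicon replication; test concentration not given here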
[13] = target: Left-right determination factor 2 (Homo sapiens) (UniProt O00292); test: LEFTY2 binders on small-molecule microarrays, primary screen, biochemical, small-molecule microarray, 635 nm fluorescence scan (AID 1110); details: LEFTY2 binding, higher = more signal
Left-right determination factor 2 (Homo sapiens), sequence (O00292 whole entry, looked up): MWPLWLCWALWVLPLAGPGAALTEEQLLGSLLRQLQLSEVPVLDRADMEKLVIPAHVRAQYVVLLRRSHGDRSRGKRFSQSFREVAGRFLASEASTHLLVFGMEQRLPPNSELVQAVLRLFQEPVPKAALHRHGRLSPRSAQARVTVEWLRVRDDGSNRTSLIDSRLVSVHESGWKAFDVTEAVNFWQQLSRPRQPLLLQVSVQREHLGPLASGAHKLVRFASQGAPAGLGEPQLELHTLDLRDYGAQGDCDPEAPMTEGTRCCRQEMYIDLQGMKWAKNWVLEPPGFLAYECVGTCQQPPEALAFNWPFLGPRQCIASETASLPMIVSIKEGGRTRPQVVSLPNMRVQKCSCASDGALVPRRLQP

[14] = target: Calmodulin-1 (Homo sapiens) (UniProt P0DP23); test: CALM1 binders on microarrays, EGTA buffer, profiling panel, biochemical, small-molecule microarray, Cy5-labelled CALM1 (AID 1111); details: Cy5-CALM1 binding fluorescence, higher = more signal;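 further: labelled calmodulin applied in Tris saline Tween buffer holding calcium plus EGTA and DTT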
[15] = target: Calmodulin-1 (Homo sapiens) (UniProt P0DP23); test: calcium-bound CALM1 binders on microarrays, profiling panel, artefact control for SMM control-protein annotation, biochemical, small-molecule microarray, Cy5-labelled CALM1, plus calcium (AID 1112); details: Cy5-CALM1 binding fluorescence, higher = more signal;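 further: score merges spot fluorescence with signal to noise from triplicate slides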
[16] = small-molecule microarray binders of probe aWnt5a, primary screen, biochemical, biotinylated probe, 635/667 nm fluorescence (AID 1113); details: higher = more signal;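 further: score merges 667 nm fluorescence intensity with signal-to-noise per printed feature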
[17] = small-molecule microarray binders of probe aShh, primary screen, biochemical, biotinylated probe, 635/667 nm fluorescence (AID 1114); details: higher = more signal;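 further: probe is biotin-labelled aShh protein from a stem cell growth factor screen; measures binding of labelled protein to compounds printed on the slide; score merges feature fluorescence at 667 nm with signal-to-noise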
[18] = small-molecule microarray binders of probe aNog, primary screen, biochemical, biotinylated probe, 635/667 nm fluorescence (AID 1115); details: higher = more signal;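 further: probe is biotinylated aNog protein used at 0.15 µg/mL for 1 h at 4 C; z-score combines 667 nm fluorescence of each spot with its signal to noise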
[19] = target: Torsin-1A-interacting protein 1 (Homo sapiens) (UniProt Q5JTV8); test: LAP1 binders from COS7 cell lysate, primary screen, small-molecule microarray, 635/667 nm fluorescence (AID 1116); details: COS7-hLAP1 lysate binding, 635 nm fluorescence, higher = more signal
Torsin-1A-interacting protein 1 (Homo sapiens), sequence (Q5JTV8 whole entry, looked up): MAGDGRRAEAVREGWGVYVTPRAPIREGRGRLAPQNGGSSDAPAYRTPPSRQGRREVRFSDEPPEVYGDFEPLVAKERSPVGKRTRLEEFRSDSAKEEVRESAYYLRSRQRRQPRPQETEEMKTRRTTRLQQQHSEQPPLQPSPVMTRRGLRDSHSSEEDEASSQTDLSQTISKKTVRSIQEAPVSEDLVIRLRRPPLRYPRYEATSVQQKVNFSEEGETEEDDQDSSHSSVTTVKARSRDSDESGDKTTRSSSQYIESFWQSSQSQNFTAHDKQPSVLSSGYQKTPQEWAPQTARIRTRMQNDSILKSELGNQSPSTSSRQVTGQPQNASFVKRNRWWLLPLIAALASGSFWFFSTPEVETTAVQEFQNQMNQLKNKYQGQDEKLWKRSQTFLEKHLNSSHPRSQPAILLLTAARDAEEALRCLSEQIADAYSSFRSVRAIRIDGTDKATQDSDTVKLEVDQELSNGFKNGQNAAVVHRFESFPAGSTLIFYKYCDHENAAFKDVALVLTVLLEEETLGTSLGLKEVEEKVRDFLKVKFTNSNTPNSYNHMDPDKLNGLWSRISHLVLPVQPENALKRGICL

[20] = target: Alpha-bungarotoxin (Bungarus multicinctus) (UniProt P60615); test: alpha-bungarotoxin binders on microarray, profiling panel, artefact control for SMM control protein annotation, biochemical, small-molecule microarray, Alexa647 label, 635/667 nm fluorescence (AID 1117); details: alpha-BTX-A647 binding fluorescence, higher = more signal
Alpha-bungarotoxin (Bungarus multicinctus), sequence (P60615 whole entry, looked up): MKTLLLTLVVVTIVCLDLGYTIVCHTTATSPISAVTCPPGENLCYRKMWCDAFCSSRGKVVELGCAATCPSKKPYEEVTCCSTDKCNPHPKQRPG

| SMILES | composite z-score [1] | composite z-score [2] | composite z-score [3] | z-score [4] | composite z-score [5] | composite z-score [6] | composite z-score [7] | composite z-score [8] | composite z-score [9] | composite z-score [10] | composite z-score [11] | z-score [12] | composite z-score [13] | composite z-score [14] | composite z-score [15] | composite z-score [16] | composite z-score [17] | composite z-score [18] | composite z-score [19] | composite z-score [20] |
| --- | --- | --- | --- | --- | --- | --- | --- | --- | --- | --- | --- | --- | --- | --- | --- | --- | --- | --- | --- | --- |
| C=C[C@@H](OC)[C@H](OC(=O)Nc1ccc(OC)cc1)c1ccc(O)c(F)c1 | 1.52 | -0.515 | -0.54 | -0.653 (inactive) | -0.076 | -0.242 | -0.459 | -0.0891 | 0.171 | 1.07 | 0.392 | 0.859 | -0.227 | -1.84 | -1.47 | -0.208 | 0.0796 | -0.834 | 0.302 | -0.839 |
| C=CC[C@]1(C(=O)N2CCOCC2)COC(c2ccc(OCCCO)cc2)=N1 | 1.76 | -0.016 | 0.431 | -0.612 (inactive) | 0.66 | 0.438 | -0.238 | 0.264 | 0.188 | 0.976 | 1.53 | -0.164 | -0.233 | 1.64 | -0.497 | -0.0236 | 0.381 | 1.11 | 1.98 | 2.21 |
| CCOC(=O)C=Cc1cccc(C)c1O | 0.995 | -0.123 | -0.0819 | -1.41 (inactive) | -0.119 | -0.414 | 0.069 | -0.101 | -0.199 | 0.39 | -0.377 | 0.717 | 0.111 | -0.122 | -0.335 | -0.1 | -0.0769 | -0.288 | 0.0897 | 0.11 |
| COc1ccc(CCNC(=O)[C@@]2(c3ccc([N+](=O)[O-])cc3)CC(=O)N(C3CCCCC3)[C@@H]2c2ccc(CO)cc2)cc1 | 0.54 | 0.701 | 0.806 | -0.134 (inactive) | 0.525 | 1 | -0.155 | 0.211 | 0.214 | 0.249 | 0.91 | -0.88 | -0.197 | 0.36 | 0.323 | -0.0341 | -0.0886 | -0.203 | 0.774 | 0.823 |
| CCN(CC)c1ccc(N2CC=CC34O[C@@H]5/C=C\CCCOC(=O)C5[C@H]3C(=O)N(C(C)CO)[C@@H]4C2=O)cc1 (stereo not given in full) | 1.03 | -0.213 | -0.445 | -0.0084 (inactive) | -0.184 | -0.208 | -0.243 | -0.232 | 0.512 | 1.03 | -0.0836 | -0.261 | -0.469 | -0.479 | -0.619 | -0.0405 | 0.297 | 0.0073 | -0.421 | 1.04 |
| COCCOC(=O)N1C(=O)[C@@]2(c3ccccc31)[C@H](C(=O)NC[C@H](O)c1ccccc1)[C@H]1C(=O)O[C@H](c3ccccc3)[C@H](c3ccccc3)N1[C@@H]2c1ccc(O)cc1 | 1.54 | 0.804 | 0.24 | -0.118 (inactive) | 1.42 | 1.32 | 1.01 | 1.44 | 0.827 | -0.0795 | 1.44 | -0.986 | 0.768 | 0.573 | -0.522 | -0.0072 | 0.209 | 0.39 | 1.21 | 1.78 |
| C=CCC(OC(C)=O)[C@@H]1[C@@H](N(Cc2ccc(-c3ccccc3)cc2)C(=O)c2ccc(-c3ccccc3)cc2)c2cc(OCCCO)ccc2N1C(=O)c1ccc2ccccc2c1 (stereo not given in full) | -0.519 | -0.302 | 0.306 | -1.22 (inactive) | -0.015 | -0.0147 | -0.175 | 0.453 | 0.0004 | 0.82 | 0.508 | -0.415 | -0.0379 | 0.493 | 0.839 | -0.11 | 0.0141 | -0.284 | 0.0403 | -0.116 |
| O=C1OCCC/C=C\[C@H]2OC34C=CCN(c5ccc6ccccc6c5)C(=O)[C@H]3N(CCO)C(=O)[C@@H]4C12 (stereo not given in full) | 1.32 | -0.416 | 0.256 | -1.07 (inactive) | -0.654 | -0.785 | -1.83 | -1.59 | -1.09 | 0.0621 | -0.983 | -0.0164 | -1.2 | 0.0755 | 0.903 | -0.154 | -0.0533 | -0.0631 | -0.399 | -1.95 |
| Cc1ccc(S[C@]2(C(=O)NCC(F)(F)F)CC(=O)N(Cc3cc(C(F)(F)F)cc(C(F)(F)F)c3)[C@@H]2c2ccc(CO)cc2)cc1 | 1.13 | -0.193 | 0.532 | 0.507 (inactive) | -0.463 | -0.864 | -0.814 | -0.861 | -0.928 | -0.45 | -0.109 | -0.099 | -0.968 | -0.392 | 0.159 | -0.25 | -0.356 | 0.162 | -0.851 | -0.633 |
| COC(=O)[C@@H]1N=C(c2ccc(OCCCO)cc2)O[C@@H]1c1ccccc1 | 1.76 | 0.311 | 0.725 | -2.07 (inactive) | -1.4 | -1.33 | -0.665 | -1.22 | -1.71 | -0.0285 | -1.38 | -1.94 | -1.55 | -0.494 | -0.294 | -0.152 | -0.0709 | -0.59 | -0.992 | -0.213 |
| COC(=O)C(CC#Cc1ccc2c(c1)[C@]1(C(=O)N2)[C@H](c2ccc(O)cc2)N2[C@H](c3ccccc3)[C@H](c3ccccc3)OC(=O)[C@H]2[C@@H]1C(=O)NC[C@H](O)c1ccccc1)C(=O)OC | -0.282 | 0.6 | 0.405 | 0.0183 (inactive) | 0.986 | 1.11 | 0.588 | 0.523 | 0.432 | 0.335 | 0.829 | -1.04 | 0.337 | 0.175 | -0.102 | -0.0606 | -0.0709 | 0.0169 | 1.24 | 0.624 |
